# Screens: PubChem BioAssay, National Center for Advancing Translational Sciences (NCATS)
# This is a sample that favours compounds with a hit; in the whole collection about 19% have one here.
# Pf growth 48h – P. falciparum growth inhibition at 48 hours (one generation) | P. falciparum luciferase growth in erythrocytes, 48 h | Potency, µM (highest dose often 28.7 µM), for inactives: at the highest dose activity change, negative = inhibition, actives largely listed as inhibitors | 310,000 tested, 5.9% active; further: potency means the concentration at half of the fitted maximal effect; on the % scale 0 is the no-effect control and ±100 the full control effect
#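 Compounds are pin-transferred into medium, infected erythrocytes (2% hematocrit, 0.1% parasitemia final) are added, and plates sit one parasite generation at 37 C in 5% CO2. Detection reagent is then added and luminescence measured.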
# Shiga toxin inh – blocks Shiga toxin action in Vero cells | Vero cells, Shiga toxin protein synthesis inhibition reporter | 290,000 tested, 9.2% active | inhibition, % at 38.7 µM; in the data active means inhibition mostly above about 28%, no sharp cut-off; inactive means mostly below about 43%; further: 0% is about no effect
# AMA1 RON2 block – disrupts binding of P. falciparum AMA1 to RON2 | 360,000 tested, 0.2% active | AID 720542 | AlphaScreen AMA1-biotinylated RON2 peptide binding | Potency, µM (highest dose often 58.2 µM), without a hit: at the highest dose activity change, negative = inhibition, actives largely listed as inhibitors;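 further: potency means the concentration at half of the fitted maximal effect; 0% = vehicle wells and -100% = peptide control; nearly all actives have a fitted effect of over 45% in size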
#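 AMA1 (3D7) with his tag at 25 nM final met compounds first, then biotinylated RON2 peptide at 25 nM; detection used donor plus acceptor beads, 10 µg/mL apiece, read by AlphaScreen after 30 min at room temperature.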
# SARS PLP yeast – inhibitors of SARS-CoV papain-like protease in yeast | S. cerevisiae expressing SARS-CoV PLpro, growth rescue | Potency, µM (highest dose often 32.9 µM), for inactives: at the top dose activity, positive = growth rescue, most hits filed as activators | 330,000 tested, 0.19% active | AID 485353; calls by dose curve; further: potency means the concentration at half of the fitted maximal effect; 0% is about no effect; nearly all actives have a fitted effect of over 55% in size
# CHX counter – affects cycloheximide protein synthesis inhibition readout, counter-screen; cell reporter, cycloheximide protein synthesis inhibition counterscreen; max response, %; 300,000 tested, 12% active; AID 2314; in the data active means max response mostly above about 13%, no sharp cut-off; inactive means mostly below about 14%; further: read at 38.3 µM for the half of the compounds with a filed dose; 0% is about no effect
# Pf growth 96h – inhibits malaria parasite growth, 96 h. AID 504834. P. falciparum luciferase reporter growth, 96 h. 320,000 tested, 6.9% active. Potency, µM (series often up to 28.7 µM), inactives show at the highest dose activity change, negative = inhibition, actives largely listed as inhibitors; further: potency means the concentration at half of the fitted maximal effect; on the % scale 0 is the no-effect control and ±100 the full control effect
#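 Cell-based qHTS: luciferase-tagged P. falciparum in erythrocytes (2% hematocrit, 0.05% parasitemia final) incubated with compounds for 96 hours, 37 C, 5% CO2; luciferase detection reagent then added and luminescence measured.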
# * hit, by the source's call; ? = inconclusive; nt = no result given; + = active, no number; [ ] = dose if it differs, or a comment. Unless noted, the call rests on the fitted dose curve; in most records, active means well fitted curve in the direction sought with a large enough effect; inconclusive means small, poorly fitted or top-dose-only effect, or another doubt; inactive means no such curve, though single readings can be large; an effect the other way counts as inactive or inconclusive.
SMILES,Pf growth 48h,Shiga toxin inh,AMA1 RON2 block,SARS PLP yeast,CHX counter,Pf growth 96h
O=C(NNC(=O)c1ccccc1[N+](=O)[O-])c1ccc(NC(=O)c2ccccc2)cc1,23%,18,64%,2%,25,18%
Cc1nc2ccc(NC(=O)c3ccc(Cl)c([N+](=O)[O-])c3)cc2s1,18%,20,-1%,5%,1,38%
CCOC(=O)c1c(/N=C/N(C)C)sc(C=O)c1-c1ccccc1,-20%,-12,-1%,-1%,-2,1%
O=[N+]([O-])c1cc(-c2n(-c3ccccn3)c3ccccc3[n+]2-c2ccccn2)ccc1Cl,?,6,-16%,-1%,-3,?
COc1ccc2nc(NC(=O)C3CCCN(S(=O)(=O)c4cccs4)C3)sc2c1 (stereo not given),9.3µM*,-2,-16%,-6%,2,?
CC1CCC2[C@@H](C)C(=O)OC3O[C@]4(C)CCC1C32OO4 (stereo not given in full),nt,nt,-7%,nt,nt,nt
O=c1[nH]c(C2CCN(S(=O)(=O)c3ccc4c(c3)OCCO4)CC2)nc2c1nnn2Cc1c(F)cccc1Cl,-22%,-15,5%,5%,-3,-29%
CC(=O)c1cccc(NCC(=O)Nc2cc(S(=O)(=O)N3CCCCC3)ccc2C)c1,?,-6,-13%,-1%,-2,10µM*
c1ccc(-c2n[nH]c3ccccc23)cc1,28%,-39,11%,-27%,15,?
CCc1cccc(C)c1NC(=S)N(CCOC)C(C)c1ccco1 (stereo not given),?,-3,0%,4%,7,10%
Cn1c(NCc2ccc(Cl)cc2)nc2ccccc21,266%,56*,6%,0%,38*,1%
CCC(Sc1nnc(-c2ccc(C)c(Cl)c2)n1CC)C(=O)Nc1nccs1 (stereo not given),?,-14,5%,-2%,-3,4%
COc1cc(/C=C(/NC(=O)c2ccccc2)C(=O)Nc2ccc(O)cc2)c([N+](=O)[O-])cc1OC,1%,-4,18%,-7%,0,10µM*
CC(NC(=O)COC(=O)/C=C/c1ccc(Cl)cc1)c1ccccc1 (stereo not given),47%,19,-11%,0%,-1,-21%
O=C(NC1CCCC1)c1cc(-c2ccccc2Cl)on1,147%,107*,4%,-10%,43*,25%
CC(=O)N1c2ccc(S(=O)(=O)N3CCC(C(=O)Nc4cc(C)ccn4)CC3)cc2CC1C (stereo not given),?,-3,-3%,1%,1,?
CCN(CC)S(=O)(=O)c1ccc(NC(=O)Nc2cccc(C(F)(F)F)c2)cc1,5.2µM*,-28,5%,-5%,-4,nt
COC(=O)c1ccc(CS(=O)(=O)c2ccc(F)cc2)o1,-5%,-5,0%,-4%,-5,5.2µM*
Clc1ccc2c(N3CCCC3)ccnc2c1,3.7µM*,-5,-12%,0%,0,nt
O=C1C=C(c2ccc3[nH]ccc3c2)C[C@@H](c2ccc(Cl)cc2)C1,2.6µM*,nt,0%,-3%,nt,4.7µM*
CCOC(=O)C1CCN(Cc2oc(CO)cc(=O)c2O)CC1,nt,33*,-29%,16%,15,?
CN(C)c1ccc(S(=O)(=O)NCC(=O)OCC(=O)Nc2cc(Cl)cc(Cl)c2)cc1[N+](=O)[O-],-6%,-7,?,-1%,-2,-9%
CCCCCn1c(=O)c(C(=O)Nc2ccccc2C)c(O)c2ccccc21,65%,nt,3%,1%,34*,-24%
CCN(CC)C(=O)c1cn(-c2cccc(OC)c2)c(=O)c2ccccc12,-7%,-12,-8%,4%,-1,?
C=CCN(CC=C)C(=O)c1cccc(S(=O)(=O)N2c3ccccc3CC2C)c1 (stereo not given),2.3µM*,-7,4%,-1%,-1,?
SMILES,Pf growth 48h,Shiga toxin inh,AMA1 RON2 block,SARS PLP yeast,CHX counter,Pf growth 96h
Cc1cccc(NC(=S)N2CCC(C(=O)c3ccc(F)cc3)CC2)c1C,-2%,18,0%,4%,-1,29%
Cc1nc2ccc([N+](=O)[O-])cc2c(=O)n1Cc1ccc(Br)cc1,4%,17,-6%,-9%,-1,3.3µM*
COc1cccc(CN(C)C(=O)c2ccc3nccnc3c2)c1,nt,-14,-9%,-16%,-3,?
O=C(CCNC(=O)c1ccc(Br)cc1)NNC(=O)c1ccccc1O,14%,nt,37%,-2%,nt,0%
COc1ccc(Cl)cc1NS(=O)(=O)c1ccc2c(c1)NC(=O)CCS2,17%,10,1%,0%,-1,7.4µM*
Cc1ccccc1NC(=O)/C(C#N)=C/c1ccc[nH]1,1%,26,-18%,23%,30*,12µM*
COc1ccccc1N=C1SCC(=O)N1Cc1ccco1,1%,14,-12%,2%,1,0%
COc1ccc(-c2csc(N(CCCN(C)C)C(=O)c3ccc(OC)c(OC)c3)n2)cc1,nt,nt,0%,nt,nt,nt
Cc1cccc(-c2nnn(CC/C(N)=N/O)n2)c1,84%,+,15%,2%,23*,61%
CC(=O)c1c(C)n(-c2ccc(Cl)cc2)c2ccc(O)cc12,-6%,-9,3%,0%,-1,13%
Oc1c(Cl)cc(Cl)cc1CN1CCN(Cc2ccccc2)CC1,1.2µM*,28,-19%,-4%,20*,0.74µM*
Cc1cc(F)cc(-c2cc(C(=O)NCc3ccco3)[nH]n2)c1,nt,nt,7%,nt,nt,nt
Cc1ccc(C)c(OCCC(=O)OCc2csc(CC(=O)Nc3ccccc3C)n2)c1,12µM*,nt,-14%,0%,nt,?
Cc1ccc2c(c1)C1CN(C)CCC1N2C(=O)Nc1cccc(C(F)(F)F)c1 (stereo not given),9.3µM*,-6,-15%,-5%,-1,nt
Cc1ccc(C2=C(CC(=O)O)C(=O)CC2)cc1,22%,19,-6%,-8%,-4,4.7µM*
CC(C)(C)C(=O)Cn1ncc(N2CCOCC2)c(Cl)c1=O,nt,32*,-1%,0%,17*,39%
N#Cc1ccccc1Sc1ccccc1C(=O)Nc1ccccc1,2%,18,-7%,0%,-2,-1%
COc1ccc(NC(=O)CSc2cc(C(=O)c3nccn3C)c3ccccc3n2)cc1,-22%,-12,-9%,-1%,-3,4%
